Records with an inconclusive call do not appear. Activity calls are given as the source filed them. Unless noted, calls come from the whole dose curve; as a rule, active = well fitted curve in the direction sought with a large enough effect in the repeat runs; inconclusive = weak or mixed curves; inactive = no such curve, though single readings can be large; an effect the other way counts as inactive or inconclusive.
Assays:
[1] = qHTS assay to identify small molecule agonists of the peroxisome proliferator-activated receptor delta (PPARd) signaling pathway - cell viability counter screen (AID 743211); note: nearly all actives have a fitted effect of over 55% in size
Summary of the method: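 Viability of GeneBLAzer PPARd UAS-bla HEK293H cells was assessed after 17 h compound incubation at 37C, using CellTiter-Glo reagent added after the reporter read and luminescence recorded 30 min later.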

[2] = biological target: Peroxisome proliferator-activated receptor delta (Homo sapiens) (UniProt Q03181); test: qHTS assay to identify small molecule agonists of the peroxisome proliferator-activated receptor delta (PPARd) signaling pathway (AID 743212; calls by dose curve)
Summary of the method: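 HEK293H PPARd-bla cells; 5 h preincubation 37 C/5% CO2; compound (DMSO) 37 C; LiveBLAzer B/G FRET substrate 2 h RT; fluorescence intensity.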

[3] = qHTS assay to identify small molecule antagonists of the peroxisome proliferator-activated receptor delta (PPARd) signaling pathway - cell viability counter screen (AID 743213); note: nearly all actives have a fitted effect of over 50% in size
Summary of the method: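 Viability counter-screen, qHTS format: PPARd-bla HEK293H, L165041 300 nM final, 17 h compound exposure at 37 C, CellTiter-Glo luminescence after 30 min RT.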

[4] = biological target: Peroxisome proliferator-activated receptor delta (Homo sapiens) (UniProt Q03181); test: qHTS assay to identify small molecule antagonists of the peroxisome proliferator-activated receptor delta (PPARd) signaling pathway (AID 743215; active = well fitted inhibition curve with a large enough effect in the signal ratio in the repeat runs, not every such curve was filed as active; the % refers to the signal ratio;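 note: cells stimulated with agonist L165041 at 300 nM final during compound exposure; series mostly up to about 62 µM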)
Summary of the method: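 HEK293H UAS-bla, PPARd; agonist L165041 300 nM final with cpd in DMSO; 37 C 17 h; FRET substrate, RT 2 h; fluorescence intensity.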

[5] = biological target: Bile acid receptor (Homo sapiens) (UniProt Q96RI1); test: qHTS assay to identify small molecule antagonists of the farnesoid-X-receptor (FXR) signaling pathway (AID 743217; active = well fitted inhibition curve with a large enough effect in the signal ratio in the repeat runs, not every such curve was filed as active; the % refers to the signal ratio)
Summary of the method: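 GeneBLAzer FXR-UAS-bla HEK 293T, CDCA-stimulated (50 uM final). Compound treatment 16 h, 37 °C. Detection: beta-lactamase cleavage of B/G FRET substrate, fluorescence.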

[6] = qHTS assay to identify small molecule agonists of the farnesoid-X-receptor (FXR) signaling pathway - cell viability counter screen (AID 743218); note: nearly all actives have a fitted effect of over 45% in size
Summary of the method: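 Parallel cytotoxicity test: compound-treated (16 h, 37 C) HEK 293T FXR-bla reporter cells were lysed with CellTiter-Glo and luminescence recorded.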

[7] = biological target: Bile acid receptor (Homo sapiens) (UniProt Q96RI1); test: qHTS assay to identify small molecule agonists of the farnesoid-X-receptor (FXR) signaling pathway (AID 743220; active = well fitted activation curve with a large enough effect in the signal ratio in the repeat runs, not every such curve was filed as active; the % refers to the signal ratio)
Summary of the method: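 Beta-lactamase reporter under UAS control in GeneBLAzer FXR HEK 293T cells (5000/well) measured with LiveBLAzer FRET substrate after 2 h at room temperature. Compound exposure lasted 16 h at 37C.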

[8] = qHTS assay to identify small molecule antagonists of the farnesoid-X-receptor (FXR) signaling pathway - cell viability counter screen (AID 743221; active = well fitted cell-killing curve with a large enough effect in the repeat runs, not every such curve was filed as active; note: nearly all actives have a fitted effect of over 50% in size)
Summary of the method: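 Quantitative HTS of the Tox21 10K library run in parallel with the beta-lactamase reporter read. HEK 293T cells carrying a UAS-driven bla reporter got compound and 50 uM CDCA (final) for 16 h; ATP-based luminescence followed.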

[9] = qHTS assay to identify small molecule agonists of the vitamin D receptor (VDR) signaling pathway - cell viability counter screen (AID 743224); note: series mostly up to about 63 µM; nearly all actives have a fitted effect of over 50% in size
Summary of the method: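 Plated VDR-bla cells (4 h, 37C) received compound, incubated 16 h, then LiveBLAzer substrate 2 h RT; CellTiter-Glo added afterwards, luminescence read at 30 min.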

[10] = qHTS assay to identify small molecule antagonists of the vitamin D receptor (VDR) signaling pathway - cell viability counter screen (AID 743225); note: nearly all actives have a fitted effect of over 50% in size
Summary of the method: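 Cells (VDR-UAS-bla HEK 293T) are plated, rested 4 h at 37C, dosed with compound and 3 nM final 1-alpha,25-dihydroxy vitamin D3, and incubated 16 h. Viability is taken from CellTiter-Glo luminescence in the reporter wells.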

[11] = qHTS assay to identify small molecule agonists of the NFkB signaling pathway (AID 1159509; active = well fitted curve in the direction sought with a large enough effect in the signal ratio in the repeat runs, not every such curve was filed as active; the % refers to the signal ratio; note: series mostly up to about 61 µM)
Summary of the method: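 ME-180 NFkB-bla, 2,000 cells/well, overnight plating; cpd pinned in DMSO, 5 h 37 C; B/G FRET substrate 1.5 h RT; ex 405, em 460/530 nm.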

[12] = qHTS assay to identify small molecule agonists of the NFkB signaling pathway - cell viability counter screen (AID 1159515; calls by dose curve; note: series mostly up to about 61 µM; nearly all actives have a fitted effect of over 55% in size)
Summary of the method: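 Using the same wells as the NFkB reporter read, ME-180 NFkB-bla cells given compounds for 5 hr were assessed for viability via CellTiter-Glo, with luminescence taken after a 30 min room-temperature incubation.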

[13] = qHTS assay to identify small molecule agonists of the endoplasmic reticulum stress response signaling pathway (AID 1159516; active = well fitted activation curve with a large enough effect in the signal ratio in the repeat runs, not every such curve was filed as active; the % refers to the signal ratio)
Summary of the method: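 An ESRE-bla HeLa cell assay: compounds were pin-transferred from DMSO onto overnight-plated cells and left 5 hr at 37 C. Substrate was then loaded for 2 hr at room temperature before reading fluorescence at 460 nm and 530 nm.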

[14] = qHTS assay to identify small molecule agonists of the endoplasmic reticulum stress response signaling pathway - cell viability counter screen (AID 1159517; calls by dose curve)
Summary of the method: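 HeLa cells carrying an ESRE-driven beta-lactamase reporter receive compound for 5 hr at 37 C. Cell viability is then gauged with CellTiter-Glo by luminescence, 30 min at room temperature.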

[15] = qHTS assay to identify small molecule antagonists of the retinoid-related orphan receptor gamma (ROR-gamma) signaling pathway - cell viability counter screen (AID 1159520); note: nearly all actives have a fitted effect of over 50% in size
Summary of the method: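 Cytotoxicity was read from cellular ATP (CellTiter-Glo luminescence) after 16 hr at 37 C with 1 uM doxycycline induction. The inducer was added 2 hr after compound transfer to Tet-on ROR gamma CHO cells.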

[16] = biological target: Nuclear receptor ROR-gamma (Homo sapiens) (UniProt P51449); test: qHTS assay to identify small molecule antagonists of the retinoid-related orphan receptor gamma (ROR-gamma) signaling pathway (AID 1159521)
Summary of the method: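 RORγ antagonism is scored from reduced reporter luminescence in Tet-on CHO cells. Induction used 1 uM final doxycycline hyclate for 16 h at 37 C, following a 2 h compound exposure.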

[17] = qHTS assay to identify small molecule agonists of the AP-1 signaling pathway - cell viability counter screen (AID 1159525; calls by dose curve; note: nearly all actives have a fitted effect of over 55% in size)
Summary of the method: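 Luminescent ATP readout (Cell Titer Glo, 30 min RT), normalised to DMSO and tetra n-octyl ammonium bromide controls. Cells were ME-180 AP-1-bla in 0.5% dialyzed FBS Opti-MEM, with a 5 h, 37 °C compound exposure.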

[18] = qHTS assay to identify small molecule agonists of the AP-1 signaling pathway (AID 1159526; calls by dose curve)
[19] = biological target: Vitamin D3 receptor (Homo sapiens) (UniProt P11473); test: qHTS assay to identify small molecule agonists of the vitamin D receptor (VDR) signaling pathway (AID 743222; calls by dose curve)
Summary of the method: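 In VDR-bla cells, compound-induced beta-lactamase expression is quantified by FRET substrate fluorescence. Treatment lasts 16 h at 37C; substrate develops 2 h at room temperature.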

[20] = biological target: Vitamin D3 receptor (Homo sapiens) (UniProt P11473); test: qHTS assay to identify small molecule antagonists of the vitamin D receptor (VDR) signaling pathway (AID 743223; active = well fitted inhibition curve with a large enough effect in the signal ratio in the repeat runs, not every such curve was filed as active; the % refers to the signal ratio)
Summary of the method: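 Fluorescence from LiveBLAzer B/G FRET substrate, read after 2 h at room temperature, reflects beta-lactamase reporter activity in VDR-bla cells treated 16 h at 37C with compounds and agonist 1alpha,25-dihydroxyvitamin D3 (3 nM final).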

Measured: Potency

Sequence of Bile acid receptor (Homo sapiens) (Q96RI1 whole entry, looked up): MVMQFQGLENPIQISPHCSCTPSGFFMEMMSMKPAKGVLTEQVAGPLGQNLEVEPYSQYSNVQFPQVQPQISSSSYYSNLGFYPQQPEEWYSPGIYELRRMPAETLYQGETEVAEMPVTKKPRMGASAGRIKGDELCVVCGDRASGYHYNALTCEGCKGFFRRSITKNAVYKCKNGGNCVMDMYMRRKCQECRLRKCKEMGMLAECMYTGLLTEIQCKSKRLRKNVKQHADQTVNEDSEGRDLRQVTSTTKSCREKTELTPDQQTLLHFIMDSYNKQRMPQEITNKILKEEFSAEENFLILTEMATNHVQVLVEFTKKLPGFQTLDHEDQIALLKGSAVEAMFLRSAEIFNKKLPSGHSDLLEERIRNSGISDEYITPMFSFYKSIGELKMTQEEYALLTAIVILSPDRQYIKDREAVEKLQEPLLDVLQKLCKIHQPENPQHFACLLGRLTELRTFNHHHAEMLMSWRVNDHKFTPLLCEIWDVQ
Sequence of Peroxisome proliferator-activated receptor delta (Homo sapiens) (Q03181 whole entry, looked up): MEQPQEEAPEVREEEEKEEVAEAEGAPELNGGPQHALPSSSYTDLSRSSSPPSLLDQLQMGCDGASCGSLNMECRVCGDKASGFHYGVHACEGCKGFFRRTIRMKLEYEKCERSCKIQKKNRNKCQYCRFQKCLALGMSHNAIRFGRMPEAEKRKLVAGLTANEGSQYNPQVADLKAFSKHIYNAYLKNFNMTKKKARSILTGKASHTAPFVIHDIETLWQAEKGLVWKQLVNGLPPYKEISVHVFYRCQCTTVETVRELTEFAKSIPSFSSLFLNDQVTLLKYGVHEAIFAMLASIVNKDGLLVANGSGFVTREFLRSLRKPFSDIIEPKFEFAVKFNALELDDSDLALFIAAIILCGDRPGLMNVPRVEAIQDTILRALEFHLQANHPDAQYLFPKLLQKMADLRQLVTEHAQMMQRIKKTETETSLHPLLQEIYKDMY
Sequence of Vitamin D3 receptor (Homo sapiens) (P11473 whole entry, looked up): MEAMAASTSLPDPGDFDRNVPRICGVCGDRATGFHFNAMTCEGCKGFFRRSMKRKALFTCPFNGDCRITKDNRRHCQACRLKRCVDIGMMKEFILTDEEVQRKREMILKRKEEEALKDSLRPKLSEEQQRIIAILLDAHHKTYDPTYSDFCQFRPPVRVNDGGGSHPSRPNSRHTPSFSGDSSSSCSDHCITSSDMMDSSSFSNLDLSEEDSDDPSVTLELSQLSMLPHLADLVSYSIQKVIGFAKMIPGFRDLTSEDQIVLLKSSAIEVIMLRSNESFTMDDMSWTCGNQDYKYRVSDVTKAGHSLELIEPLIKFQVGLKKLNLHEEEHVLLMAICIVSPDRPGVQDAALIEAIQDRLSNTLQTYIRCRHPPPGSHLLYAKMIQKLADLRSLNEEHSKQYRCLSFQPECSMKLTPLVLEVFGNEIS

CCN1CCc2nc(N)oc2CC1
not listed: [19] | [20]
inactive: all other assays above

N[C@@H](CCC(=O)Nc1ccc([N+](=O)[O-])cc1)C(=O)O
inactive: all assays above

C[C@@H](O)[C@H]1C(=O)N2C(C(=O)O)=C(SCCN=CN)C[C@H]12
not listed: [9] | [10] | [19] | [20]
inactive: all other assays above

O=Cc1ccc(Cl)c(Cl)c1
not listed: [5] | [7] | [10]
inactive: all other assays above

C[C@@H](Oc1ccc(CNC(=O)c2cccnc2Oc2ccc3c(c2)OCO3)c(F)c1)C(=O)O
inactive: all assays above

COc1nccnc1NS(=O)(=O)c1ccc(N)cc1
not listed: [6] | [20]
inactive: all other assays above

O=C1c2ccccc2C(=O)C1c1ccccc1
not listed: [19] | [20]
inactive: all other assays above

CC[C@H](C)C(=O)O[C@H]1C[C@H](O)C=C2C=C[C@H](C)[C@H](CC[C@@H](O)C[C@@H](O)CC(=O)O)[C@H]21
not listed: [5] | [7] | [20]
inactive: all other assays above

O=C1c2ccccc2C(=O)c2cc(S(=O)(=O)O)ccc21
not listed: [5] | [7]
inactive: all other assays above

Cc1cc2cc3c(C)cc(=O)oc3c(C)c2o1
not listed: [5] | [7] | [20]
inactive: all other assays above

CC(C)(C)NC(N)=O
not listed: [5] | [6] | [7]
inactive: all other assays above

CCOC(=O)CC(=O)c1ccccc1
not listed: [5] | [7] | [20]
inactive: all other assays above

COc1ccc(S(=O)(=O)N2c3ccc(Cl)cc3[C@@](O)(c3ccccc3Cl)[C@H]2C(=O)N2CCC[C@@H]2C(N)=O)cc1OC
not listed: [5] | [7] | [20]
inactive: all other assays above

CCNC(=O)C1CC(C)CCC1C(C)C (centres undefined)
not listed: [5] | [7]
inactive: all other assays above

CCCCC(CC)COCCO (centres undefined)
not listed: [5] | [6] | [7] | [10]
inactive: all other assays above

CC1(C)S[C@@H]2[C@H](N=CN3CCCCCC3)C(=O)N2[C@H]1C(=O)O
not listed: [5] | [7]
inactive: all other assays above

COc1ccc(OC)c(Cl)c1
not listed: [5] | [7] | [19] | [20]
inactive: all other assays above

CCCCCCN
not listed: [5] | [7]
inactive: all other assays above

Cc1c(I)c(=O)n(-c2ccccc2)n1C
not listed: [5] | [7] | [19] | [20]
inactive: all other assays above

CC(C)C(=O)OCc1cccc(OC(=O)[C@@H]2N3C(=O)[C@@H](NC(=O)Cc4ccccc4)[C@H]3SC2(C)C)c1
not listed: [5] | [7] | [20]
inactive: all other assays above

CC(=O)CCCCn1c(=O)c2c(ncn2C)n(C)c1=O
not listed: [5] | [7] | [19] | [20]
inactive: all other assays above

ClCCCl
not listed: [5] | [6] | [7]
inactive: all other assays above

COc1ccc(-c2cc(=O)c3c(O)cc(O[C@@H]4O[C@H](CO[C@@H]5O[C@@H](C)[C@H](O)[C@@H](O)[C@H]5O)[C@@H](O)[C@H](O)[C@H]4O)cc3o2)cc1O
not listed: [5] | [7]
inactive: all other assays above

CC(C)N(c1ccccc1)C(C)C
not listed: [5] | [7] | [20]
inactive: all other assays above

C=COCCOCCOCCOC=C
not listed: [5] | [7]
inactive: all other assays above

CCC(C)NC(N)=O (centres undefined)
not listed: [5] | [7]
inactive: all other assays above

CC(C)=CCOC(=O)c1ccccc1
not listed: [5] | [7] | [10] | [19] | [20]
inactive: all other assays above

CCn1ccc(NS(=O)(=O)c2ccc(N)cc2)nc1=O
not listed: [5] | [7] | [20]
inactive: all other assays above

Cc1ccc2ccc(Cl)cc2n1
not listed: [5] | [7]
inactive: all other assays above

COc1ccc2nc(SCc3ncc(C)c(OC)c3C)[nH]c2c1
not listed: [5] | [7] | [20]
inactive: all other assays above

COc1cc2c(cc1OC)C(=O)CC2
not listed: [5] | [7] | [20]
inactive: all other assays above

CC1COc2ccccc2N1 (centres undefined)
not listed: [5] | [7] | [20]
inactive: all other assays above
